# Laboratory results as given in the supplement of paper PMC4466140.
# Experiments:
# Assay in all cases: SPOT peptide array binding signal intensity (averaged, normalized) (arbitrary units (background-subtracted, floor 0; scale differs between SH3 domains)); higher = stronger binding of the SH3 domain to the peptide
# AgAbp1 = biological target: AgAbp1
# Method in brief: (§1)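 Spot intensities were captured after detection with anti-GST antibody, an HRP-linked anti-mouse secondary and luminol, and quantified with Genespotter. The probes were GST-fused SH3 domains from four yeast species, produced in E. coli BL21(DE3), purified on glutathione Sepharose and incubated at 10 μg/ml overnight at 4°C on cellulose-bound synthetic 15-mer peptides with cysteines replaced by serines. Binding signal is the normalized, background-subtracted spot intensity averaged over replicates, and its arbitrary units differ between domains.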
# AgBbc1 = biological target: AgBbc1
# Method in brief: as §1
# AgBem1-D1 = biological target: AgBem1-D1
# Method in brief: as §1
# AgBzz1-D1 = biological target: AgBzz1-D1
# Method in brief: as §1
# AgBzz1-D2 = biological target: AgBzz1-D2
# Method in brief: as §1
# AgCyk3 = biological target: AgCyk3
# Method in brief: as §1
# AgFus1 = biological target: AgFus1
# Method in brief: as §1
# AgHof1 = biological target: AgHof1
# Method in brief: as §1
# AgHse1 = biological target: AgHse1
# Method in brief: as §1
# AgLsb1 = biological target: AgLsb1
# Method in brief: as §1
# AgLsb4 = biological target: AgLsb4
# Method in brief: as §1
# AgMyo5 = biological target: AgMyo5
# Method in brief: as §1
# AgNbp2 = biological target: AgNbp2
# Method in brief: as §1
# AgRvs167 = biological target: AgRvs167
# Method in brief: as §1
# AgSho1 = biological target: AgSho1
# Method in brief: as §1
# AgSla1-D1-D2 = biological target: AgSla1-D1-D2
# Method in brief: as §1
# AgSla1-D3 = biological target: AgSla1-D3
# Method in brief: as §1
# CaAbp1-D1 = biological target: CaAbp1-D1
# Method in brief: as §1
# CaAbp1-D2 = biological target: CaAbp1-D2
# Method in brief: as §1
# CaBbc1 = biological target: CaBbc1
# Method in brief: as §1
# CaBem1-D1 = biological target: CaBem1-D1
# Method in brief: as §1
# CaBzz1-D1 = biological target: CaBzz1-D1
# Method in brief: as §1
# CaBzz1-D2 = biological target: CaBzz1-D2
# Method in brief: as §1
# CaCyk3 = biological target: CaCyk3
# Method in brief: as §1
# CaFus1 = biological target: CaFus1
# Method in brief: as §1
# CaHof1 = biological target: CaHof1
# Method in brief: as §1
# CaHse1 = biological target: CaHse1
# Method in brief: as §1
# CaLsb1 = biological target: CaLsb1
# Method in brief: as §1
# CaLsb4 = biological target: CaLsb4
# Method in brief: as §1
# CaMyo5 = biological target: CaMyo5
# Method in brief: as §1
# SpBzz1-D2 = biological target: SpBzz1-D2
# Method in brief: as §1
# SpCyk3 = biological target: SpCyk3
# Method in brief: as §1
# SpHof1 = biological target: SpHof1
# Method in brief: as §1
# SpHof1-2 = biological target: SpHof1-2
# Method in brief: as §1
# SpHof1-3 = biological target: SpHof1-3
# Method in brief: as §1
# SpHse1 = biological target: SpHse1
# Method in brief: as §1
# SpLsb1 = biological target: SpLsb1
# Method in brief: as §1
# SpLsb4 = biological target: SpLsb4
# Method in brief: as §1
# SpMyo1 = biological target: SpMyo1
# Method in brief: as §1
# SpNbp2 = biological target: SpNbp2
# Method in brief: as §1
# SpPex13 = biological target: SpPex13
# Method in brief: as §1
# SpRvs167 = biological target: SpRvs167
# Method in brief: as §1
# SpSla1-D1-D2 = biological target: SpSla1-D1-D2
# Method in brief: as §1
# SpSla1-D3 = biological target: SpSla1-D3
# Method in brief: as §1
# CaNbp2 = biological target: CaNbp2
# Method in brief: as §1
# CaRvs167 = biological target: CaRvs167
# Method in brief: as §1
# CaRvs167-3 = biological target: CaRvs167-3
# Method in brief: as §1
# CaSho1 = biological target: CaSho1
# Method in brief: as §1
# CaSla1-D1-D2 = biological target: CaSla1-D1-D2
# Method in brief: as §1
# CaSla1-D3 = biological target: CaSla1-D3
# Method in brief: as §1
# ScAbp1 = biological target: ScAbp1
# Method in brief: as §1
# ScBbc1 = biological target: ScBbc1
# Method in brief: as §1
# ScBem1-D1 = biological target: ScBem1-D1
# Method in brief: as §1
# ScBzz1-D1 = biological target: ScBzz1-D1
# Method in brief: as §1
# ScBzz1-D2 = biological target: ScBzz1-D2
# Method in brief: as §1
# ScCyk3 = biological target: ScCyk3
# Method in brief: as §1
# ScFus1 = biological target: ScFus1
# Method in brief: as §1
# ScHof1 = biological target: ScHof1
# Method in brief: as §1
# ScHse1 = biological target: ScHse1
# Method in brief: as §1
# ScLsb1 = biological target: ScLsb1
# Method in brief: as §1
# ScLsb2 = biological target: ScLsb2
# Method in brief: as §1
# ScLsb3 = biological target: ScLsb3
# Method in brief: as §1
# ScLsb4 = biological target: ScLsb4
# Method in brief: as §1
# ScMyo3 = biological target: ScMyo3
# Method in brief: as §1
# ScMyo5 = biological target: ScMyo5
# Method in brief: as §1
# ScNbp2 = biological target: ScNbp2
# Method in brief: as §1
# ScPex13 = biological target: ScPex13
# Method in brief: as §1
# ScRvs167 = biological target: ScRvs167
# Method in brief: as §1
# ScSho1 = biological target: ScSho1
# Method in brief: as §1
# ScSla1-D1-D2 = biological target: ScSla1-D1-D2
# Method in brief: as §1
# ScSla1-D3 = biological target: ScSla1-D3
# Method in brief: as §1
# SpAbp1-D1 = biological target: SpAbp1-D1
# Method in brief: as §1
# SpBbc1 = biological target: SpBbc1
# Method in brief: as §1
# SpBzz1-D1 = biological target: SpBzz1-D1
# Method in brief: as §1
binder,measurement,setting,value
ITHRLRISIPGITGR,SPOT peptide array binding signal intensity,AgAbp1,4.5
same,SPOT peptide array binding signal intensity,AgBbc1,199
same,SPOT peptide array binding signal intensity,AgBem1-D1,314
same,SPOT peptide array binding signal intensity,AgBzz1-D1,121
same,SPOT peptide array binding signal intensity,AgBzz1-D2,236
same,SPOT peptide array binding signal intensity,AgCyk3,10
same,SPOT peptide array binding signal intensity,AgFus1,1770
same,SPOT peptide array binding signal intensity,AgHof1,112
same,SPOT peptide array binding signal intensity,AgHse1,580
same,SPOT peptide array binding signal intensity,AgLsb1,54.5
same,SPOT peptide array binding signal intensity,AgLsb4,687
same,SPOT peptide array binding signal intensity,AgMyo5,≤ 0
same,SPOT peptide array binding signal intensity,AgNbp2,101
same,SPOT peptide array binding signal intensity,AgRvs167,16.7
same,SPOT peptide array binding signal intensity,AgSho1,329
same,SPOT peptide array binding signal intensity,AgSla1-D1-D2,116
same,SPOT peptide array binding signal intensity,AgSla1-D3,6
same,SPOT peptide array binding signal intensity,CaAbp1-D1,111
same,SPOT peptide array binding signal intensity,CaAbp1-D2,39
same,SPOT peptide array binding signal intensity,CaBbc1,306
same,SPOT peptide array binding signal intensity,CaBem1-D1,84
same,SPOT peptide array binding signal intensity,CaBzz1-D1,362
same,SPOT peptide array binding signal intensity,CaBzz1-D2,226
same,SPOT peptide array binding signal intensity,CaCyk3,37.5
same,SPOT peptide array binding signal intensity,CaFus1,2510
same,SPOT peptide array binding signal intensity,CaHof1,1.75
same,SPOT peptide array binding signal intensity,CaHse1,62.5
same,SPOT peptide array binding signal intensity,CaLsb1,5
same,SPOT peptide array binding signal intensity,CaLsb4,141
same,SPOT peptide array binding signal intensity,CaMyo5,20.8
VKPRQLFPIPLNKVD,SPOT peptide array binding signal intensity,SpBzz1-D2,≤ 0
same,SPOT peptide array binding signal intensity,SpCyk3,≤ 0
same,SPOT peptide array binding signal intensity,SpHof1,11.5
same,SPOT peptide array binding signal intensity,SpHof1-2,5.5
same,SPOT peptide array binding signal intensity,SpHof1-3,310
same,SPOT peptide array binding signal intensity,SpHse1,84.5
same,SPOT peptide array binding signal intensity,SpLsb1,133
same,SPOT peptide array binding signal intensity,SpLsb4,28.5
same,SPOT peptide array binding signal intensity,SpMyo1,3.25
same,SPOT peptide array binding signal intensity,SpNbp2,21.5
same,SPOT peptide array binding signal intensity,SpPex13,6
same,SPOT peptide array binding signal intensity,SpRvs167,10
same,SPOT peptide array binding signal intensity,SpSla1-D1-D2,≤ 0
same,SPOT peptide array binding signal intensity,SpSla1-D3,≤ 0
DFTLPPPPPPPGLDE,SPOT peptide array binding signal intensity,AgAbp1,5
same,SPOT peptide array binding signal intensity,AgBbc1,≤ 0
same,SPOT peptide array binding signal intensity,AgBem1-D1,≤ 0
same,SPOT peptide array binding signal intensity,AgBzz1-D1,≤ 0
same,SPOT peptide array binding signal intensity,AgBzz1-D2,≤ 0
same,SPOT peptide array binding signal intensity,AgCyk3,≤ 0
same,SPOT peptide array binding signal intensity,AgFus1,≤ 0
same,SPOT peptide array binding signal intensity,AgHof1,57.5
same,SPOT peptide array binding signal intensity,AgHse1,≤ 0
same,SPOT peptide array binding signal intensity,AgLsb1,2
same,SPOT peptide array binding signal intensity,AgLsb4,≤ 0
same,SPOT peptide array binding signal intensity,AgMyo5,1550
same,SPOT peptide array binding signal intensity,AgNbp2,32.5
same,SPOT peptide array binding signal intensity,AgRvs167,1.67
same,SPOT peptide array binding signal intensity,AgSho1,2
same,SPOT peptide array binding signal intensity,AgSla1-D1-D2,1
same,SPOT peptide array binding signal intensity,AgSla1-D3,0.5
same,SPOT peptide array binding signal intensity,CaAbp1-D1,≤ 0
same,SPOT peptide array binding signal intensity,CaAbp1-D2,≤ 0
same,SPOT peptide array binding signal intensity,CaBbc1,≤ 0
same,SPOT peptide array binding signal intensity,CaBem1-D1,0.5
same,SPOT peptide array binding signal intensity,CaBzz1-D1,136
same,SPOT peptide array binding signal intensity,CaBzz1-D2,5.5
same,SPOT peptide array binding signal intensity,CaCyk3,≤ 0
same,SPOT peptide array binding signal intensity,CaFus1,≤ 0
same,SPOT peptide array binding signal intensity,CaHof1,≤ 0
same,SPOT peptide array binding signal intensity,CaHse1,≤ 0
same,SPOT peptide array binding signal intensity,CaLsb1,0.5
same,SPOT peptide array binding signal intensity,CaLsb4,≤ 0
same,SPOT peptide array binding signal intensity,CaMyo5,8
same,SPOT peptide array binding signal intensity,CaNbp2,20
same,SPOT peptide array binding signal intensity,CaRvs167,≤ 0
same,SPOT peptide array binding signal intensity,CaRvs167-3,≤ 0
same,SPOT peptide array binding signal intensity,CaSho1,≤ 0
same,SPOT peptide array binding signal intensity,CaSla1-D1-D2,≤ 0
same,SPOT peptide array binding signal intensity,CaSla1-D3,≤ 0
same,SPOT peptide array binding signal intensity,ScAbp1,≤ 0
same,SPOT peptide array binding signal intensity,ScBbc1,≤ 0
same,SPOT peptide array binding signal intensity,ScBem1-D1,≤ 0
same,SPOT peptide array binding signal intensity,ScBzz1-D1,≤ 0
same,SPOT peptide array binding signal intensity,ScBzz1-D2,1
same,SPOT peptide array binding signal intensity,ScCyk3,0.5
same,SPOT peptide array binding signal intensity,ScFus1,3
same,SPOT peptide array binding signal intensity,ScHof1,14.8
same,SPOT peptide array binding signal intensity,ScHse1,≤ 0
same,SPOT peptide array binding signal intensity,ScLsb1,≤ 0
same,SPOT peptide array binding signal intensity,ScLsb2,3.5
same,SPOT peptide array binding signal intensity,ScLsb3,≤ 0
same,SPOT peptide array binding signal intensity,ScLsb4,≤ 0
same,SPOT peptide array binding signal intensity,ScMyo3,2030
same,SPOT peptide array binding signal intensity,ScMyo5,1990
same,SPOT peptide array binding signal intensity,ScNbp2,18
same,SPOT peptide array binding signal intensity,ScPex13,≤ 0
same,SPOT peptide array binding signal intensity,ScRvs167,3.33
same,SPOT peptide array binding signal intensity,ScSho1,≤ 0
same,SPOT peptide array binding signal intensity,ScSla1-D1-D2,≤ 0
same,SPOT peptide array binding signal intensity,ScSla1-D3,≤ 0
same,SPOT peptide array binding signal intensity,SpAbp1-D1,≤ 0
same,SPOT peptide array binding signal intensity,SpBbc1,≤ 0
same,SPOT peptide array binding signal intensity,SpBzz1-D1,1300
same,SPOT peptide array binding signal intensity,SpBzz1-D2,2.5
same,SPOT peptide array binding signal intensity,SpCyk3,≤ 0
same,SPOT peptide array binding signal intensity,SpHof1,2
same,SPOT peptide array binding signal intensity,SpHof1-2,2.5
same,SPOT peptide array binding signal intensity,SpHof1-3,1.5
same,SPOT peptide array binding signal intensity,SpHse1,≤ 0
same,SPOT peptide array binding signal intensity,SpLsb1,≤ 0
same,SPOT peptide array binding signal intensity,SpLsb4,≤ 0
same,SPOT peptide array binding signal intensity,SpMyo1,1210
same,SPOT peptide array binding signal intensity,SpNbp2,9
same,SPOT peptide array binding signal intensity,SpPex13,≤ 0
same,SPOT peptide array binding signal intensity,SpRvs167,≤ 0
same,SPOT peptide array binding signal intensity,SpSla1-D1-D2,≤ 0
same,SPOT peptide array binding signal intensity,SpSla1-D3,≤ 0
